This note sets out measurements from the supplement of paper PMC9492666.

Assay [1] relates to HCC1937. Briefly: relative cell viability, compound alone, vs DMSO (fraction of DMSO control); higher = less growth inhibition. Particulars: 72 h.
Assay [2] relates to MDA-MB-231. Described as above. The conditions noted are these: 72 h.

Structures can show the parent of a compound that is named as a salt.
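Note: viability read out with the CCK-8 kit in 96-well plates, screening a set of 303 compounds acting on lipid metabolism targets.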

As for `NC(N)=N/N=C/c1cccc(Cl)c1Cl` [Raphin1 acetate], the values for the relative cell viability in assay [1] and in assay [2] were 1.01 and 0.822, respectively.
As for `COc1cc(C(C)=O)ccc1O` [Acetovanillone], the results for the relative cell viability in assay [1] and in assay [2] were 0.833 and 0.891, respectively.
With `CCc1c(-c2ccccc2)c(-c2ccccc2)nn1-c1ccccc1-c1cccc(OCC(=O)O)c1`, the relative cell viability is 1.18 in assay [1] and 0.994 in assay [2].
For the compound `c1cc(-c2cnn3cc(-c4ccc(OCCN5CCCCC5)cc4)cnc23)ccn1` [Dorsomorphin], the relative cell viability in assay [1] stood at 0.216; in assay [2], 0.383.
The matching figures for `Cn1nc(C(=O)N(Cc2ccccc2)Cc2ccc(C(=O)O)cc2)c2c1-c1cc(Cl)ccc1OC2` [Nidufexor]: 0.937 and 0.932.
Take `CC(C)CCC[C@@H](C)[C@H]1CC[C@H]2[C@@H]3CC=C4C[C@@H](O)CC[C@]4(C)[C@H]3CC[C@]12C` [Cholesterol]: the relative cell viability was 0.91 in assay [1] and 1.01 in assay [2].
`CCCc1cc(-c2nc(-c3ccc(C)cc3)cs2)ccn1` [Fatostatin]: the relative cell viability in assay [1] was 0.733; in assay [2] it was 0.745.
For the compound `CC(C)(O)[C@@H]1Cc2cc3ccc(=O)oc3cc2O1` [marmesin], the relative cell viability in assay [1] amounted to 0.74; in assay [2], 0.866.
As for `O=C(NN1CCCCC1)c1nn(-c2ccc(Cl)cc2Cl)c(-c2ccc(C#Cc3ccc(C(F)(F)F)cc3)s2)c1CNS(=O)(=O)N1CCCC1`, the relative cell viability in assay [1] was determined as 1.01; in assay [2] it was 0.893.
With `CC(C)OC(=O)C(C)(C)Oc1ccc(C(=O)c2ccc(Cl)cc2)cc1` [Fenofibrate], the relative cell viability was 1.16 in assay [1] and 0.955 in assay [2].
As to `COc1ccc2c(c1)c(CC(=O)O)c(C)n2C(=O)c1ccc(Cl)cc1` [Indometacin], the relative cell viability in assay [1] came to 1.28; in assay [2], 0.842.
Take `CC(C)(Oc1ccc(Cl)cc1)C(=O)O` [Clofibric acid]: the relative cell viability was found to be 1.24 in assay [1] and 0.825 in assay [2].
For `CC[C@H](C)C(=O)O[C@H]1CCC=C2C=C[C@H](C)[C@H](CC[C@@H]3C[C@@H](O)CC(=O)O3)[C@H]21` [Mevastatin], the relative cell viability in assay [1] worked out at 0.819; in assay [2], 0.548.
Consider `Cc1c(C(=O)Nc2ccc(CO)cc2)nnn1Cc1ccc(Cl)c(Cl)c1`, for which the relative cell viability stood at 0.975 in assay [1] and 0.95 in assay [2].
Consider `O=C(CN1CCN(C(=O)c2ccco2)CC1)Nc1cc(C(F)(F)F)ccc1Cl`, for which the relative cell viability in assay [1] stood at 0.767; in assay [2], 0.892.
Regarding `Cc1ccc(/C=C2\SC(=S)N(CCCCCC(=O)Nc3ccc(C(=O)O)c(O)c3)C2=O)cc1`, the relative cell viability worked out at 1.07 in assay [1] and 0.914 in assay [2].
Consider `c1ccc([C@H]2CN3CCSC3=N2)cc1` [Levamisole hydrochloride], for which the results for the relative cell viability in assay [1] and in assay [2] were 0.815 and 0.887, respectively.
`Nc1cccc(S(=O)(=O)N2CCCN(S(=O)(=O)c3ccc4c(c3)OCCO4)CC2)c1`: the relative cell viability in assay [1] was found to be 0.881; in assay [2] it was 1.01.
As for `O=S(=O)(Nc1ccc(C(O)(C(F)(F)F)C(F)(F)F)cc1)c1cccs1`, the values for the relative cell viability in assay [1] and in assay [2] were 1.1 and 1.03, respectively.
Turning to `CCN(CC)CCCC(C)Nc1c2ccc(Cl)cc2nc2ccc(OC)cc12` (configuration not stated) [Quinacrine dihydrochloride], the values for the relative cell viability in assay [1] and in assay [2] were 0.212 and 0.306, respectively.
The matching figures for `O=C(O)CCn1c2c(c3ccccc31)C[C@H](NS(=O)(=O)c1ccc(F)cc1)CC2` [Ramatroban]: 0.711 and 0.841.
As to `COc1ccc(-c2coc3cc(O)cc(O)c3c2=O)cc1` [Biochanin A], the relative cell viability in assay [1] amounted to 0.813; in assay [2], 0.729.
Consider `CC(C)OC(=O)CCC/C=C\C[C@@H]1[C@@H](CC[C@@H](O)CCc2ccccc2)[C@H](O)C[C@@H]1O` [Latanoprost], for which the results for the relative cell viability in assay [1] and in assay [2] were 1.43 and 0.88, respectively.
As for `NC(N)=NN=Cc1cccc(Cl)c1Cl` [Raphin1], the results for the relative cell viability in assay [1] and in assay [2] were 0.818 and 0.72, respectively.
As to `C[C@H](CCC(=O)O)[C@H]1CC[C@H]2[C@@H]3CC[C@@H]4C[C@H](O)CC[C@]4(C)[C@H]3CC[C@]12C` [Lithocholic acid], the relative cell viability is 1.16 in assay [1] and 0.99 in assay [2].
The matching figures for `O=C(Nc1ccncc1)c1cc([N+](=O)[O-])ccc1Cl`: 0.81 and 0.831.
Take `CCCCCCCCCCCC1=C(O)C(=O)C=C(O)C1=O` [Embelin]: the relative cell viability in assay [1] was determined as 1.08; in assay [2], 0.983.
For `CCCCCCCCCCC[C@@H](C[C@@H]1OC(=O)[C@H]1CCCCCC)OC(=O)[C@H](CC(C)C)NC=O` [Orlistat], the relative cell viability came out at 0.977 in assay [1] and 0.809 in assay [2].
The matching figures for `C[C@@H](Nc1nc(N[C@H](C)C(F)(F)F)nc(-c2cccc(Cl)n2)n1)C(F)(F)F` [Vorasidenib]: 0.708 and 0.914.
As to `Cc1nc(-c2nc(-c3ccc(OC(F)(F)F)cc3)no2)nn1Cc1cccc(N2CCC(S(C)(=O)=O)CC2)c1`, the relative cell viability is 0.93 in assay [1] and 0.775 in assay [2].
On the same counts, the results for `CCCCCCCCCCC#CC#CCCCCCCCCC(=O)O` [10,12-Tricosadiynoic acid] are 0.712 and 0.911.
Take `Fc1ccc(-c2c3cccc(C(F)(F)F)c3nn2Cc2ccc(F)cc2Cl)cc1`: the results for the relative cell viability in assay [1] and in assay [2] were 1.11 and 0.816, respectively.
On to `Cc1cnc(C(=O)NCCc2ccc(S(=O)(=O)NC(=O)NC3CCCCC3)cc2)cn1` [Glipizide], for which the relative cell viability came to 0.679 in assay [1] and 0.817 in assay [2].
On the same counts, the results for `CCC(=O)O[C@]1(C(=O)CCl)[C@@H](C)C[C@H]2[C@@H]3C[C@H](F)C4=CC(=O)C=C[C@]4(C)[C@@]3(F)[C@@H](O)C[C@@]21C` [Halobetasol Propionate] are 1.12 and 1.13.
Take `CCCCCCCCCCCCCCCC(=O)NCCO` [Palmidrol]: the relative cell viability in assay [1] was determined as 1.39; in assay [2] it was 1.13.
Turning to `COc1cccc(-n2c(=O)[nH]c3cc(Cl)n(-c4ccc(-c5cccc(OC)c5O)cc4)c3c2=O)c1`, the relative cell viability in assay [1] amounted to 0.835; in assay [2], 0.903.
